Screening results deposited in PubChem BioAssay by Johns Hopkins Ion Channel Center.
This is a sample that favours compounds with a hit; in the whole collection about 3.5% have one here.
ANO1 activ = activates or potentiates the mouse TMEM16A chloride channel | Q8BHY3 | HEK293 TMEM16A/YFP-H148Q/I152L, iodide quench fluorescence; hits give low values | B-score at 10 µM | 0.3% of 340,000 active | AID 623877;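 active means fluorescence-ratio B-score plate-corrected deviation score at least 3 library SD below zero, with starting fluorescence score within 5 deviations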;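 further: channel opened by trigger with iodide after compound preincubation; score built on the fluorescence ratio of max minus min over baseline; more negative score means more quench and so TMEM16A activation or potentiation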
TMEM16A inh = inhibitors of mouse TMEM16A calcium-activated chloride channel | HEK293 TMEM16A/YFP iodide influx fluorescence, ionomycin | normalized B-score (activity score, 25-100; higher = stronger inhibition) at 10 µM | 1.2% of 310,000 active | AID 588511;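 active means ratio plate-corrected score three or more library SD toward inhibition, starting fluorescence score within five deviations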;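 further: score derived from kinetic fluorescence span divided by baseline fluorescence per well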
Kir21 inh = inhibitors of mouse Kir2.1 inward-rectifier potassium channel; B-score at 10 µM; 0.85% of 310,000 active; HEK293-Kir2.1, FluxOR thallium flux fluorescence; hits give low values; AID 1672; P35561;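 active means fluorescence ratio B-score at or below minus 3 SD of library scores, with starting-brightness B-score within 2 SD, cut at about -4.2 in these data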;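 further: channel flux triggered by added potassium and thallium sulfate stimulus; B-score of peak minus minimum fluorescence over baseline after thallium stimulus; more negative B-score means stronger Kir2.1 block with less thallium influx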
KCNK3 block = human KCNK3 channel inhibition, primary screen | CHO-KCNK3 thallium flux, FluxOR fluorescence; hits give low values | B-score at 10 µM | 0.84% of 340,000 active;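 active means B-score under library mean minus 4 SD, starting fluorescence ratio at most library mean plus 5 SD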;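 further: more negative B-score means stronger inhibition of thallium flux through KCNK3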
KCNK9 block = blocks the human KCNK9 two-pore domain potassium channel. AID 488922. Q9NPC2. HEK293 KCNK9, FluxOR thallium flux fluorescence; hits give low values. B-score at 10 µM. 1.2% of 310,000 active;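 active means ratio B-score over 3 SD below the library mean, with starting fluorescence within 5 SD of its mean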;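 further: negative B-score means less thallium flux so channel inhibition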
Target sequence (Q9NPC2 whole entry, looked up, the tested form may be a part): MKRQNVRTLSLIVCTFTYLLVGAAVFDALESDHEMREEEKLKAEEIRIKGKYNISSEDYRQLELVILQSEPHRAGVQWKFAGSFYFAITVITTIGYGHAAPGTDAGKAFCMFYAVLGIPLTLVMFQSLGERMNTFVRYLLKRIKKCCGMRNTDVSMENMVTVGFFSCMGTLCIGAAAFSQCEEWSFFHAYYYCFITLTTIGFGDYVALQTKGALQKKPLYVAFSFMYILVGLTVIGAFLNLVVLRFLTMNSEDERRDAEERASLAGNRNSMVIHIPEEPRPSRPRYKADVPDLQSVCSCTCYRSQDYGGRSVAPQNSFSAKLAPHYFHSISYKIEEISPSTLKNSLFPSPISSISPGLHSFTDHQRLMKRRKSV
KCNK9 inh conf = confirmation of human KCNK9 potassium channel inhibitors. inhibition, % at 10 µM. 43% of 4,900 active. HEK293 KCNK9 cells, FluxOR thallium flux fluorescence. shares compounds with KCNK9 block;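 active means thallium signal inhibited by more than 5 SD of the compound-free buffer control wells, on both duplicate plates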
Kir21 sel = selectivity of KCNK9 modulators against mouse Kir2.1; shares compounds with KCNK9 block; Kir2.1 cells, FluxOR thallium flux fluorescence; inhibition, % at 10 µM; 4% of 4,900 active;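 active means thallium signal drop more than 5 SD beyond the mean of the no-compound control wells, seen in both duplicate plates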;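 further: signal is fluorescence rise after thallium addition divided by baseline fluorescence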
KCNK9 uninduced = non-induced cell nonspecific activity of KCNK9 modulators | shares compounds with KCNK9 block | non-induced KCNK9-HEK293, FluxOR thallium flux | inhibition, % at 10 µM | 40% of 4,900 active;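 active means thallium signal drop beyond 5 SD of the untreated control mean, on both duplicate plates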
Each line names hits and unclear results; the compound was inactive in the other large screens (follow-up assays come after a bar, where shown).

COc1ccc(N2CCN(C(=O)CSc3ncnc4scc(-c5ccc(C)cc5)c34)CC2)cc1	none | KCNK9 inh conf inactive | Kir21 sel inactive | KCNK9 uninduced inactive
COc1ccc(CCNC(=O)/C=C/c2ccco2)cc1	none
COCCN(CCOc1cc(C)cc(C)c1)Cc1ccc(Cl)cc1	none | KCNK9 inh conf inactive | Kir21 sel inactive | KCNK9 uninduced inactive
Oc1c(C(Nc2nccs2)c2ccc(C(F)(F)F)cc2)ccc2cccnc12 (configuration not stated)	none (no result: TMEM16A inh) | KCNK9 inh conf inactive | Kir21 sel inactive | KCNK9 uninduced inactive
Cc1ccc(S(=O)(=O)NCC(c2ccccc2)N2CCCCC2)cc1 (configuration not stated)	none
CCC(C)(C)n1nnnc1C(C(C)C)N(CCN1CCOCC1)Cc1cc2cccc(C)c2[nH]c1=O (configuration not stated)	none
CN(CC/C=C1/c2ccccc2CSc2ccccc21)CCCO	none
Cc1ccc(Cl)cc1Nc1nc(-c2sc(NC(=O)C(C)(C)C)nc2C)cs1	KCNK9 block -13 | KCNK9 inh conf 56% | Kir21 sel inactive | KCNK9 uninduced inactive
NC(=O)C1CCN(CC(=O)N2N=CCC2c2ccccc2)CC1 (configuration not stated)	KCNK9 block -8.9 | KCNK9 inh conf inactive | Kir21 sel inactive | KCNK9 uninduced inactive
CCc1ccc2nc3sc(C(=O)N4CCc5ccccc54)c(N)c3cc2c1	none (no result: ANO1 activ, KCNK3 block)
O=C(COc1ccccc1[N+](=O)[O-])Nc1ccccc1N1CCCCC1	none
CC1=Nc2cc(C(=O)N3CCCCC3)ccc2Sc2ccc(C)cc21	none | KCNK9 inh conf inactive | Kir21 sel inactive | KCNK9 uninduced inactive
O=C(Nc1ccc(C(=O)NCC2CCN(Cc3ccccc3F)CC2)cc1)C1=CSCCO1	none
CC1=C(C(=O)Nc2ccc(CC(=O)NCc3ccccc3C)cc2)SCCO1	none
